Source: PubChem
Many of the other results were omitted from the sample, so hits are more common in it than they were.
Sa growth 42C – blocks Staphylococcus aureus growth; S. aureus RN4220 growth, OD600, 20 h, 42 °C; hits give low values; relative growth, % (test concentration not listed); 170,000 compounds, 0.53% hits; AID 720641;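 active means relative growth at most 50% at the other temperature and 20+ points below 30 °C, or under 10% at both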
HCMV NEC inh – cytomegalovirus nuclear egress complex inhibition; AID 1918969; inhibition, % (concentration not given with the values); 190,000 compounds, 0.15% hits; HTRF UL50-UL53 interaction, normalized percent inhibition; in the data active means inhibition above about 27%, passing the limit was not always enough
S aureus helic – blocks Staphylococcus aureus DNA helicase. purified S. aureus helicase, fluorescence unwinding assay. inhibition, % (no concentration beside the values). 120,000 compounds, 0.05% hits; in the data active means inhibition above about 25%, passing the limit was not always enough
Large screens that a line does not name were inactive.

CCCn1c(/N=C/c2ccccc2Cl)nc2ccccc21	none
CC(CNC(=S)Nc1cccc(Cl)c1)CSc1ccc(Cl)cc1 (stereo unspecified)	Sa growth 42C -0.4 (no result: HCMV NEC inh)
CC1=C(C(=O)OC2CCCC2C)C(c2ccc(Cl)cc2)NC(=O)N1 (stereo unspecified)	Sa growth 42C 27.7
NC(=O)N/N=C/c1ccc(-c2ccc(Cl)cc2)o1	none
O=C(Nc1ccc2ccccc2c1)c1ccco1	none (no result: S aureus helic)
CCCC1CCC(c2ccc(C(=O)CCN(C)C)cc2)CC1 (stereo unspecified)	Sa growth 42C -0.5
COc1cccc(C2CC(=O)NC(SCC(=O)Nc3ccc(Br)cc3)=C2C#N)c1 (stereo unspecified)	none (no result: Sa growth 42C, S aureus helic)
CC(C=C1C(=O)NC(=O)NC1=O)c1ccccc1 (stereo unspecified)	HCMV NEC inh 61.5 (no result: S aureus helic)
O=C(Oc1ccc(OCc2ccccc2)cc1)c1ccc(-n2cnnn2)cc1	none
O=S(=O)(N=C1SCCS1)c1ccccc1	none (no result: Sa growth 42C)
NC(=O)N/N=C/c1ccc([N+](=O)[O-])o1	Sa growth 42C 2.5 (no result: S aureus helic)
CC(C)n1c(=S)[nH]c2scc(-c3cccs3)c2c1=O	Sa growth 42C 3.9
c1csc(-c2nc3cnccn3c2NC2CCCCC2)c1	none (no result: HCMV NEC inh)
COc1cccc(NC(=O)Cn2c(=O)oc3cc(S(=O)(=O)N4CCCCC4C)ccc32)c1 (stereo unspecified)	none
O=C(CCN1CCOCC1)c1ccc(Br)cc1	Sa growth 42C -0.4
Cc1cc(C)nc(NS(=O)(=O)c2ccc(NC(=O)c3ccccc3C(=O)O)cc2)n1	none (no result: Sa growth 42C, S aureus helic)
CCOC(=O)C1=C(O)c2ccccc2C1=O	none (no result: HCMV NEC inh)
O=C(NCCN1CCOCC1)c1nn2c(c1Br)NC(c1ccccc1)CC2C(F)(F)F (stereo unspecified)	none (no result: Sa growth 42C, S aureus helic)
Cc1nc(Cc2nnc(SCC(=O)c3ccc(Cl)s3)o2)cs1	none
Cc1[nH]n(-c2ccccc2)c(=O)c1N=O	HCMV NEC inh 38
O=C(CC1Sc2ccccc2NC1=O)Nc1ccc(F)cc1 (stereo unspecified)	none
Cc1ccc(S(=O)(=O)/N=C2\C=CC(=O)c3ccccc32)c(C)c1	none (no result: HCMV NEC inh)
COc1ccc(C(=O)N2CCN(C(=O)c3cc(C)c(C)cc3C)CC2)cc1	none (no result: Sa growth 42C, S aureus helic)
CN(C)Cc1ccc2ccc3cccc4ccc1c2c34	S aureus helic 50
CCCNC(=O)c1ccc2c(=O)n(Cc3ccccc3)c(SCC(=O)c3ccc(OC)cc3)nc2c1	none (no result: Sa growth 42C, S aureus helic)
O=C(c1cc(-c2cccnc2)n[nH]1)N1CCCC(C(=O)N2CCN(c3ccccc3)CC2)C1 (stereo unspecified)	none (no result: Sa growth 42C, S aureus helic)
COc1cccc2sc(Nc3sc4c(c3C(N)=O)CCCC4)nc12	Sa growth 42C 1.1 (no result: HCMV NEC inh)
Cn1ccc2cc(S(=O)(=O)N3CCC(C(=O)NCCc4c[nH]c5ccccc45)CC3)ccc21	none (no result: Sa growth 42C, S aureus helic)
COc1ccc(S(=O)(=O)Nc2ccc(-c3ccc(N4CCCC4)nn3)cc2)cc1OC	none (no result: Sa growth 42C, S aureus helic)
Cc1ccc(S(=O)(=O)CCC(=O)c2ccc(O)cc2O)cc1	Sa growth 42C -0.2
C[C@@H](O)[C@H]1C(=O)N2C(C(=O)O)=C(SCCN=CN)C[C@H]12	Sa growth 42C 29 (no result: S aureus helic)
O=S(=O)(c1ccc2nc(Nc3ccc4c(c3)OCCO4)ccc2c1)N1CCCC1	none (no result: Sa growth 42C, S aureus helic)
Cc1cccc(NC(=O)c2cnn(-c3ccc(F)cc3)c2C2CCN(C(=O)OC(C)(C)C)CC2)c1C	none (no result: HCMV NEC inh)
NC(=S)NC1CCCC1	none
O=C1NC(=O)C(=Cc2ccc(-c3ccccc3)o2)C(=O)N1	none (no result: HCMV NEC inh)
COc1ccc(/C=N/N=C(N)N)cc1OC	none
CC(C)(C)CC(C)(C)N=C1NS(=O)(=O)c2ccccc21	none
CC(C)c1ccc(S(=O)(=O)N2CCN(c3cc(=O)n4nc(-c5ccccc5)sc4n3)CC2)cc1	HCMV NEC inh 43 (no result: Sa growth 42C, S aureus helic)
S=C(NCCSc1ccc(Cl)cc1)Nc1cccc(Cl)c1	none (no result: HCMV NEC inh)
O=S(=O)(c1cc(Cl)ccc1Cl)N1CCCC1	Sa growth 42C 49.0
Nn1c(SCC(=O)Nc2cccc(Br)c2)nnc1C(F)(F)F	none
Cc1[nH]c2ccccc2c1C(c1cccs1)N1CCN(c2ccccc2)CC1 (stereo unspecified)	Sa growth 42C 0.0
C/C(=N\NC(N)=O)C1CCCCC1	none
COc1ccc(C2CC(c3ccccc3)=NN2C(=O)CCCC(=O)O)cc1OC (stereo unspecified)	none (no result: Sa growth 42C, S aureus helic)
COc1ccc(/C=C2/C(=O)NC(=O)N(c3ccc(Br)cc3)C2=O)c(OC)c1	none (no result: Sa growth 42C, S aureus helic)
CCCCNC(=S)Nc1ccc(SC(F)F)cc1	Sa growth 42C 0.6
CCn1cc(C(=O)O)c(=O)c2cc(F)c(N3CCN(C(=S)NC(=O)c4c(-c5ccccc5)noc4C)CC3)cc21	Sa growth 42C 2.0
Cc1c(C(=O)N(C)Cc2ccccc2)sc2ncnc(N3CCN(c4ccccc4)CC3)c12	none (no result: HCMV NEC inh)
CCOc1c(OC)cccc1C1CC(=O)Nc2c1c(C)nn2-c1nncc(-c2ccc(C)cc2)n1 (stereo unspecified)	none (no result: Sa growth 42C, S aureus helic)
CC(C)c1ccc(NC(=S)Nc2cccc(C(F)(F)F)c2)cc1	Sa growth 42C -2.1 (no result: S aureus helic)
O=C(CSc1ccccc1)N1CCC(N2CCN(Cc3ccc(F)cc3)C(=O)C2=O)CC1	none (no result: Sa growth 42C, S aureus helic)
CCCCCOc1ccc(C(=O)CCN2CCOCC2)cc1	Sa growth 42C 13
COc1ccc(-c2nn(C)c3sc(C(=O)NCCCN4CCOCC4)cc23)cc1OC	none
CCSc1ccc(SC#N)s1	Sa growth 42C -0.4
Cc1c(CC#N)ccc2ccccc12	none (no result: S aureus helic)
CCC(C(=O)Nc1ccc(F)cc1F)n1nc(C)c2c(C)n(-c3ccccc3)nc2c1=O (stereo unspecified)	none (no result: Sa growth 42C, S aureus helic)
c1ccc2cc3c(Nc4ccc(N5CCOCC5)cc4)ccnc3cc2c1	none (no result: HCMV NEC inh)
CCOc1ccc(NC23SCC(=O)C2CCc2ccccc23)cc1 (stereo unspecified)	Sa growth 42C 2.0 (no result: S aureus helic)
Nc1nc(NCc2ccccc2)c(I)c(=O)[nH]1	HCMV NEC inh 65.8
O=C(Nc1cccnc1)c1noc2c1CCc1sccc1-2	none (no result: Sa growth 42C, S aureus helic)
Cc1[nH]c2ccccc2c1C(Nc1ccccn1)c1cccs1 (stereo unspecified)	none (no result: Sa growth 42C)
O=C(Cn1ncc2c1-c1ccccc1OC2)NCc1ccccc1	none
CCc1ccc(NC(=O)C(OC)c2ccccc2)cc1 (stereo unspecified)	none
O=S(=O)(c1cccs1)c1cccs1	none (no result: S aureus helic)
Cc1ccc(/C=C2\CCCC3=C2Nc2nnnn2C3c2ccc(C)cc2)cc1 (stereo unspecified)	Sa growth 42C 0.7 (no result: HCMV NEC inh)
COC(=O)CNC(=O)c1cc(-c2ccc3c(c2)OCO3)nc2c(C)c(Cl)ccc12	none
Cc1ccc(S(=O)(=O)CCC(=O)O)cc1	none
Cn1cnc(S(=O)(=O)Nc2ccccc2Oc2ccccc2)c1	none (no result: S aureus helic)
COc1ccc2nc(Nc3sc4c(c3C(N)=O)CCCC4)sc2c1	none (no result: Sa growth 42C, S aureus helic)
CC(O)[C@@H]1C(=O)N2C(C(=O)O)=C(SC3CNC(CNS(N)(=O)=O)C3)C(C)[C@@H]12 (stereo partly specified)	none (no result: Sa growth 42C, S aureus helic)
CC(C)Nc1ccc(Nc2ccnc3cc4ccccc4cc23)cc1	Sa growth 42C -1.9, S aureus helic 67 (no result: HCMV NEC inh)
COc1cc(/C=N/N=C(N)N)ccc1OC(=O)c1ccc(C)cc1	Sa growth 42C -0.7
Cc1ccccc1-c1nn2c(=O)cc(N3CCN(S(=O)(=O)Cc4ccccc4)CC3)nc2s1	none (no result: Sa growth 42C, S aureus helic)
FC(F)(F)c1cccc(N=C=S)c1	Sa growth 42C -1.3
C1=C(c2ccc3c(c2)c2c4n3CCNC4CCC2)CCC1 (stereo unspecified)	none
Cc1c(Sc2ccc(Cl)cc2)cnn1C(=O)Nc1cccc(C(F)(F)F)c1	Sa growth 42C 4.5 (no result: HCMV NEC inh, S aureus helic)
CC1Cc2ccccc2N1C(=O)Nc1ccc(Cl)c(Cl)c1 (stereo unspecified)	none
CN1C=C/C(=C\c2cc[n+](C)c3ccccc23)c2ccccc21	Sa growth 42C 0.6, S aureus helic 86.0 (no result: HCMV NEC inh)
